# In ChEMBL document CHEMBL1961873, “Compounds: GSK PKIS; Assays: Nanosyn kinase panel” (2012):
# Experiments:
# [1] = target: Sphingosine kinase 1 (Homo sapiens) (UniProt Q9NYA1); conditions: at 1 µM;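 note: mean SPHK1 inhibition value reported from the GSK PKIS kinase panel screen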
# [2] = target: T1, Sphingosine kinase 2 (Homo sapiens) (UniProt Q9NRA0); conditions: at 0.1 µM
# T1 sequence (whole entry): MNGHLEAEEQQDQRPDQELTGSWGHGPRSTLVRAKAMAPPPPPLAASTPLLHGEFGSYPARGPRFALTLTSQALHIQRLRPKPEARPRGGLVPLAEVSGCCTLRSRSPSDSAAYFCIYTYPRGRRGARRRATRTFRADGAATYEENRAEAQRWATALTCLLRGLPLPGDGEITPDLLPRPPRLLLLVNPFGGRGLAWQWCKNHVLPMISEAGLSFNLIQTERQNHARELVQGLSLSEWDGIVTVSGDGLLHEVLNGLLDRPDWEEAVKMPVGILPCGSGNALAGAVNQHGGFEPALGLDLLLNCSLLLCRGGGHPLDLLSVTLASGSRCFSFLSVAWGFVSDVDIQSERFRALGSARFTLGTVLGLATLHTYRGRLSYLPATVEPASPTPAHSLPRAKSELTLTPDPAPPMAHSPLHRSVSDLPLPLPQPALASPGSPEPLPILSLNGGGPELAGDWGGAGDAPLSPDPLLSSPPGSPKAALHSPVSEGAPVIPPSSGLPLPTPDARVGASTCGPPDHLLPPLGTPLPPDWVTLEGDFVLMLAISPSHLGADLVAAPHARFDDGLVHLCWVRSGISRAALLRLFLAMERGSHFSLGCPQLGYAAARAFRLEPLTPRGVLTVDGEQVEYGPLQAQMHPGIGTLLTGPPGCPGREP
# [3] = target: T1, Sphingosine kinase 2 (Homo sapiens); conditions: at 1 µM
# [4] = target: Casein kinase II subunit alpha (Homo sapiens) (UniProt P68400); conditions: at 0.1 µM
# [5] = target: Casein kinase II subunit alpha (Homo sapiens) (UniProt P68400); conditions: at 1 µM
# [6] = target: T2, Inhibitor of nuclear factor kappa-B kinase subunit alpha (Homo sapiens) (UniProt O15111); conditions: at 0.1 µM
# T2 sequence (whole entry): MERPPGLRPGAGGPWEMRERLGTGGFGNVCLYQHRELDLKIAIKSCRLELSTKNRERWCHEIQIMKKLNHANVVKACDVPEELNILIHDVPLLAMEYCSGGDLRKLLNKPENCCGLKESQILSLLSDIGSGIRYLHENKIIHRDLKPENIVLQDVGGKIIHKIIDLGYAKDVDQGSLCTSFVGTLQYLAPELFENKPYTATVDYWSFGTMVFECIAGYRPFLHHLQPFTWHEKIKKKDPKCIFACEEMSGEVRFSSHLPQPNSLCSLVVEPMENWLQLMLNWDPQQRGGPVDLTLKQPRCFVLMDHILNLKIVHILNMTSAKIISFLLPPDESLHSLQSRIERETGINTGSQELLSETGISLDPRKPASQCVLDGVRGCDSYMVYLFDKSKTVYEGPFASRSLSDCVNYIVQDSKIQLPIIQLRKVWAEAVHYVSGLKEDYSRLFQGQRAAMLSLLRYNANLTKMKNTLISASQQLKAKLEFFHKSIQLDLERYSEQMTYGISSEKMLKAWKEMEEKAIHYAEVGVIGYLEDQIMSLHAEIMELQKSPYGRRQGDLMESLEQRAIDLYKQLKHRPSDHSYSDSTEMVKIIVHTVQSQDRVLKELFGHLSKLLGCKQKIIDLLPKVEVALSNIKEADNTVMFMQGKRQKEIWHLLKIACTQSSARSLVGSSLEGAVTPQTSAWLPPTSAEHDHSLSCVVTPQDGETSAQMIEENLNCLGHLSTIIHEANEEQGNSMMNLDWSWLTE
# [7] = target: T2, Inhibitor of nuclear factor kappa-B kinase subunit alpha (Homo sapiens); conditions: at 1 µM
# [8] = target: T3, Inhibitor of nuclear factor kappa-B kinase subunit beta (Homo sapiens) (UniProt O14920); conditions: at 0.1 µM
# T3 sequence (whole entry): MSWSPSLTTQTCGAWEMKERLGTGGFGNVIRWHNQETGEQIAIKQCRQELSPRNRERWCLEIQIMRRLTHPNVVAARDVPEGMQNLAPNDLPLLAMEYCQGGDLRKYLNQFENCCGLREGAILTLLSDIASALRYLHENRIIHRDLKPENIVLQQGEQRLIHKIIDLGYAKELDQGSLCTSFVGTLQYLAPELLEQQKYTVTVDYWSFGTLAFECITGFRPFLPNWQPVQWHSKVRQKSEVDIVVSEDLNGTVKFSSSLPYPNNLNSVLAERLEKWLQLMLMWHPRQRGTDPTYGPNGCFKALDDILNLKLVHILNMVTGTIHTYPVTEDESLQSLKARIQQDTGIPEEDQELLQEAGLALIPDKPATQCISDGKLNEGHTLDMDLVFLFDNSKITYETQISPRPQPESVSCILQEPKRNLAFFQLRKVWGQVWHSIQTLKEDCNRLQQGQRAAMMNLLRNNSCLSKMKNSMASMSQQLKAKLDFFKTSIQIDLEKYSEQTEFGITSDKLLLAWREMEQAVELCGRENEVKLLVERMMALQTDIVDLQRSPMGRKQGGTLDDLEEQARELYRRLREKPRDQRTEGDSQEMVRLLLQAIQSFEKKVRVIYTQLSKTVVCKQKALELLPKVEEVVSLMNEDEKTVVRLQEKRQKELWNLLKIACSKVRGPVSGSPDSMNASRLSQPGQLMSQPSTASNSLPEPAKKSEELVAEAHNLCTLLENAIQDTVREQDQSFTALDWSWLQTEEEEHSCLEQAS
# [9] = target: T3, Inhibitor of nuclear factor kappa-B kinase subunit beta (Homo sapiens); conditions: at 1 µM
# [10] = target: T4, Inhibitor of nuclear factor kappa-B kinase subunit epsilon (Homo sapiens) (UniProt Q14164); conditions: at 0.1 µM
# T4 sequence (whole entry): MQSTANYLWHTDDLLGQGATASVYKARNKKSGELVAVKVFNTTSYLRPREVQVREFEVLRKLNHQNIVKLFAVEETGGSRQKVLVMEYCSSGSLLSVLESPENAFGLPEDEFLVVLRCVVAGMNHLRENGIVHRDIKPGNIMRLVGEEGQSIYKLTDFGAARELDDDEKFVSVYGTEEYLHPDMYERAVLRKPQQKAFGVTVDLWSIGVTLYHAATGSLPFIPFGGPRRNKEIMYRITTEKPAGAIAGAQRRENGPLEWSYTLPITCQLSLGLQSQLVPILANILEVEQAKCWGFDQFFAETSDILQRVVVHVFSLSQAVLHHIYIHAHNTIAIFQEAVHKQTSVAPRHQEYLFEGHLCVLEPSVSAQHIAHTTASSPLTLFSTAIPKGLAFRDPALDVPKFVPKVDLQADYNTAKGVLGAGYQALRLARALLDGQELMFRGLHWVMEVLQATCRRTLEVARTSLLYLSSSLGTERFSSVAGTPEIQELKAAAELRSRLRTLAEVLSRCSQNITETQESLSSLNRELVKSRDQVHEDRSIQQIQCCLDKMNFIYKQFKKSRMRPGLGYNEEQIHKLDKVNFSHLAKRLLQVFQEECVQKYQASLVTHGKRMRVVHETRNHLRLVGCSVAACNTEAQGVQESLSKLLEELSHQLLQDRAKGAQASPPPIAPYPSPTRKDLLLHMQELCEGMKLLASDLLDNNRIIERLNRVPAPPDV
# [11] = target: T4, Inhibitor of nuclear factor kappa-B kinase subunit epsilon (Homo sapiens); conditions: at 1 µM
# [12] = target: T5, Serine/threonine-protein kinase Nek1 (Homo sapiens) (UniProt Q96PY6); conditions: at 0.1 µM
# T5 sequence (whole entry): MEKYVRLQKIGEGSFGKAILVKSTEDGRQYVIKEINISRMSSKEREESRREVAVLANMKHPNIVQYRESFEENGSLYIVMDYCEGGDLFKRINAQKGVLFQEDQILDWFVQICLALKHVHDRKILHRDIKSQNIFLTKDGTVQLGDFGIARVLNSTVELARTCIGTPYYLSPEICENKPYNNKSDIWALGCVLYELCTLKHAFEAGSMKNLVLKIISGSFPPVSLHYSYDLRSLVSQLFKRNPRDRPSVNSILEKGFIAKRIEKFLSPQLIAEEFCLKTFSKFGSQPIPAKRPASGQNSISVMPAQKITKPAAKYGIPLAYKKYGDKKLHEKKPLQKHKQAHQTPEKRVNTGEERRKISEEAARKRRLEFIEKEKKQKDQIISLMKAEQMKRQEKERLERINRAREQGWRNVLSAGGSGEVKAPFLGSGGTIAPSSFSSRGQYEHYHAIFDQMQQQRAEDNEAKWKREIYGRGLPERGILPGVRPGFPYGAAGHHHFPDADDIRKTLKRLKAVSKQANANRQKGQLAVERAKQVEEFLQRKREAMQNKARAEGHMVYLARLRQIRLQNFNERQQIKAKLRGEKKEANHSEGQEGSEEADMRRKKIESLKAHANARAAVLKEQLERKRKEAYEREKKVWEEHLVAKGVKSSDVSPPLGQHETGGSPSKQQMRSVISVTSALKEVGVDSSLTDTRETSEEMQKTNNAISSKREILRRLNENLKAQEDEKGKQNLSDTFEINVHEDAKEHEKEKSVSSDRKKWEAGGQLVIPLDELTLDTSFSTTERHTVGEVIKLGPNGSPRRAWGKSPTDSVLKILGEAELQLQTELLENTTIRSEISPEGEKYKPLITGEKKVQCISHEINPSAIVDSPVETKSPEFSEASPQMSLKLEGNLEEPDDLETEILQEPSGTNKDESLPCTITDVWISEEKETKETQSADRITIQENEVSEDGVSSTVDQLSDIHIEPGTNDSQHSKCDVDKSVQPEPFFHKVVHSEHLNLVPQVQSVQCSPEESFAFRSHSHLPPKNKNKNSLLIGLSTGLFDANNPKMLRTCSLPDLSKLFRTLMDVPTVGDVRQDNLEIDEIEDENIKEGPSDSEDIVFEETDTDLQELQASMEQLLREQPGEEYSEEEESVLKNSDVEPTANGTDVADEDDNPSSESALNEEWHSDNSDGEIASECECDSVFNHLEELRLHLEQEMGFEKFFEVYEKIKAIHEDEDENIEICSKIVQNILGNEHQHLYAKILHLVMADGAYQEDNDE
# [13] = target: T5, Serine/threonine-protein kinase Nek1 (Homo sapiens); conditions: at 1 µM
# [14] = target: T6, Serine/threonine-protein kinase Nek2 (Homo sapiens) (UniProt P51955); conditions: at 0.1 µM
# T6 sequence (whole entry): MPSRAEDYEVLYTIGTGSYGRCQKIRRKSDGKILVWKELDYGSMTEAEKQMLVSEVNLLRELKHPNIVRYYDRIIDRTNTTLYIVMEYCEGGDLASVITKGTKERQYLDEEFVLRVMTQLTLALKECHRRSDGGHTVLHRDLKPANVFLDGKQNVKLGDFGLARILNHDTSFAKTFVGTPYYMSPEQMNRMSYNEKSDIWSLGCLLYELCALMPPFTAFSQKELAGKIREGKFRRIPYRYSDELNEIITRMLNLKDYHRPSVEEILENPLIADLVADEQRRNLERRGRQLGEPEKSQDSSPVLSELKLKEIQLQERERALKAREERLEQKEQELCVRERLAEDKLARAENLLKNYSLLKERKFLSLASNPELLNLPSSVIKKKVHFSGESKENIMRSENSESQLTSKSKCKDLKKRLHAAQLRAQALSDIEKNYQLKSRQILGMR
# [15] = target: T6, Serine/threonine-protein kinase Nek2 (Homo sapiens); conditions: at 1 µM
# [16] = target: Serine/threonine-protein kinase Nek6 (Homo sapiens) (UniProt Q9HC98); conditions: at 0.1 µM
# [17] = target: Serine/threonine-protein kinase Nek6 (Homo sapiens) (UniProt Q9HC98); conditions: at 1 µM
# [18] = target: Serine/threonine-protein kinase Nek7 (Homo sapiens) (UniProt Q8TDX7); conditions: at 0.1 µM
# [19] = target: Serine/threonine-protein kinase Nek7 (Homo sapiens) (UniProt Q8TDX7); conditions: at 1 µM
# [20] = target: T7, Serine/threonine-protein kinase Nek9 (Homo sapiens) (UniProt Q8TD19); conditions: at 0.1 µM;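 note: reported value is the mean percent inhibition of NEK9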
# T7 sequence (whole entry): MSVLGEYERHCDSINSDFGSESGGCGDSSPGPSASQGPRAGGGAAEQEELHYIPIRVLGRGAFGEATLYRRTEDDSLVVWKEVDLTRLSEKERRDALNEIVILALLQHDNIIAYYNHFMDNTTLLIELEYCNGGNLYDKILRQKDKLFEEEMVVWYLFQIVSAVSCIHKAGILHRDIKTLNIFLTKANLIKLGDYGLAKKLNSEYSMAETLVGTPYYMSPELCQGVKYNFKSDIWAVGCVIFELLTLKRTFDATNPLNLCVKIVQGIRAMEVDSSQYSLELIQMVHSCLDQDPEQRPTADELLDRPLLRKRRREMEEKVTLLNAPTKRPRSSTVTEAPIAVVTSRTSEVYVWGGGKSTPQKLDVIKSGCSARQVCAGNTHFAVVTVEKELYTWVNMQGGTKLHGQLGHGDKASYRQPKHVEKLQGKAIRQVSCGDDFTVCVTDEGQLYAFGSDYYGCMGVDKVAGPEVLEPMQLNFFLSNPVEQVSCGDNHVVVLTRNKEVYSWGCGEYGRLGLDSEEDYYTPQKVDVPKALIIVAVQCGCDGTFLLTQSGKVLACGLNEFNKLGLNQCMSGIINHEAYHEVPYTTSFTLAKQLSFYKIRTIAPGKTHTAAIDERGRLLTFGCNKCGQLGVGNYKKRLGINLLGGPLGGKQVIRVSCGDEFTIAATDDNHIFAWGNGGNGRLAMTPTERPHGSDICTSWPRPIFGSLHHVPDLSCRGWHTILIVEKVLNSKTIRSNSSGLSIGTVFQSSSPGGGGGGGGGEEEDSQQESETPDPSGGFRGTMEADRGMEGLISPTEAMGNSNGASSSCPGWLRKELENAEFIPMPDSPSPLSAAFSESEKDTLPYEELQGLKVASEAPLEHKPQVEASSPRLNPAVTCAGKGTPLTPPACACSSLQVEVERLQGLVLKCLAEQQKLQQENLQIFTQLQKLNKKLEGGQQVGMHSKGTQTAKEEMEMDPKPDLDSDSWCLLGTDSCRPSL
# Chain of Serine/threonine-protein kinase Nek6 (Homo sapiens) (Q9HC98 whole entry): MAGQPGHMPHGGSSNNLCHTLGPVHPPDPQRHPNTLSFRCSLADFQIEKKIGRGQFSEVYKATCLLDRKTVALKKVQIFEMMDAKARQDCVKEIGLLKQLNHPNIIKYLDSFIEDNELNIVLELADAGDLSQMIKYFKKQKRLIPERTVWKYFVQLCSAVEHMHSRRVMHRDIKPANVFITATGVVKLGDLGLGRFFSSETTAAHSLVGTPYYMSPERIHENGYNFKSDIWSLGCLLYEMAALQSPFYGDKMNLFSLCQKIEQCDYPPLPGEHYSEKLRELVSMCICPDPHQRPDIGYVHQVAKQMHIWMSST
# Chain of Serine/threonine-protein kinase Nek7 (Homo sapiens) (Q8TDX7 whole entry, looked up): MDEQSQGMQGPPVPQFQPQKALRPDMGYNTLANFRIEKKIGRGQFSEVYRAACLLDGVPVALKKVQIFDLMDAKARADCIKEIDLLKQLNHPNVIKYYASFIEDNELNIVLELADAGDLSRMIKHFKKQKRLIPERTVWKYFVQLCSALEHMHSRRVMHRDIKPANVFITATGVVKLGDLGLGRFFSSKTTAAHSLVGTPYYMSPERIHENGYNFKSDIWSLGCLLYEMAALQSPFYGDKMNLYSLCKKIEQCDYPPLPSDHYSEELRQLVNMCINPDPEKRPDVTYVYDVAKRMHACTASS
# Chain of Casein kinase II subunit alpha (Homo sapiens) (P68400 whole entry, looked up): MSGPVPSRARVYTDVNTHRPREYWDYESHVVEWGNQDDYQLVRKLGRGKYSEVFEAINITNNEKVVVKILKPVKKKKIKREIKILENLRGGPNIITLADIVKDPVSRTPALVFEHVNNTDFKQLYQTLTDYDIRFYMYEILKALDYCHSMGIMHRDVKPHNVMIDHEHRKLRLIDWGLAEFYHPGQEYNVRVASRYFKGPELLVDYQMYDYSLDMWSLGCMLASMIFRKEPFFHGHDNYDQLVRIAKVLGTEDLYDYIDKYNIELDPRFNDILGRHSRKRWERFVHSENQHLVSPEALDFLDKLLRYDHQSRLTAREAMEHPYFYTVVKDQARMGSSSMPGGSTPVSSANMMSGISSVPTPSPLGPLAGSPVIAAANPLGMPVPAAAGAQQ
# Chain of Sphingosine kinase 1 (Homo sapiens) (Q9NYA1 whole entry): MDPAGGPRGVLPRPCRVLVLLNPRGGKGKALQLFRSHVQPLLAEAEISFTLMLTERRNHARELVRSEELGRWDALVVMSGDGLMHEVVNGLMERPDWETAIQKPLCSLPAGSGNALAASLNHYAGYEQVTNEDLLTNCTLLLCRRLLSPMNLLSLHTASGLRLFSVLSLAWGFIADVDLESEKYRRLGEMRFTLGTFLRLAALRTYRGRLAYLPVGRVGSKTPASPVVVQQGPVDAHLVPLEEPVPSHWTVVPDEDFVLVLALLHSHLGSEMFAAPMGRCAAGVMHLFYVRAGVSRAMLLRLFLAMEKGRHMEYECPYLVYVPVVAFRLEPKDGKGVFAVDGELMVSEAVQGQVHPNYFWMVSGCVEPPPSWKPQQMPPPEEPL
SMILES,inhibition [1] [%],inhibition [2] [%],inhibition [3] [%],inhibition [4] [%],inhibition [5] [%],inhibition [6] [%],inhibition [7] [%],inhibition [8] [%],inhibition [9] [%],inhibition [10] [%],inhibition [11] [%],inhibition [12] [%],inhibition [13] [%],inhibition [14] [%],inhibition [15] [%],inhibition [16] [%],inhibition [17] [%],inhibition [18] [%],inhibition [19] [%],inhibition [20] [%]
CCS(=O)(=O)c1ccc(OC)c(Nc2ncc(-c3ccccc3Cl)o2)c1,-2.06,0,-1.74,3.8,23.3,2.45,3.42,1.4,-0.23,3.21,2.16,0.72,4.41,0.42,0.79,1.4,-2.46,-0.08,2.67,4.12
Nc1nccc(-c2c(-c3ccc(F)cc3)ncn2C2CCC(O)CC2)n1 (stereo not given),-4.02,2.29,0.26,-0.03,1.03,2.77,5.56,0.1,-1.66,-3.9,-2.64,-1.36,0.03,-2.37,-3.67,-4.15,-1.66,-2.24,-4.78,2.41
